Measured values as given in PubChem BioAssay (NCI).
The panel holds about 79,000 compounds, 15% with a hit somewhere; the sample as a whole holds those more often. Calls of active or inactive are those of the source. Cut-off read from the data, not from the text of the source: active = growth inhibition above about 70%; inactive = the rest.

What was measured:
[1] = NCI Yeast Anticancer Drug Screen. Data for the rad52 strain (AID 147);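 note: 0% = growth of vehicle-treated control cultures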; conditions: S. cerevisiae rad52 mutant growth inhibition, active compounds read high
Summary of the method: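 Screen used a yeast mutant impaired in DNA repair. After compound exposure, growth was measured. Values reflect inhibition compared with vehicle-treated cells.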

[2] = NCI Yeast Anticancer Drug Screen. Data for the wt1 strain (AID 149);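 note: 0% = growth of vehicle-treated wt1 cultures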; conditions: S. cerevisiae wt1 strain (SPY 50644) growth inhibition, active compounds read high
Summary of the method: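 Readout: yeast growth inhibition, normalised to vehicle controls, in the wt1 strain exposed to test compounds.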

[3] = NCI Yeast Anticancer Drug Screen. Data for the rad50EPP+ strain (AID 151);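 note: 0% = growth of vehicle-treated control cultures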; conditions: S. cerevisiae rad50 mutant strain, active compounds read high
Summary of the method: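 Exposing the rad50EPP+ strain to each compound, growth was compared with vehicle-only cultures to give inhibition.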

[4] = NCI Yeast Anticancer Drug Screen. Data for the mgt1 strain (AID 153); conditions: S. cerevisiae mgt1 mutant growth inhibition, active compounds read high
Summary of the method: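 Genetically defined yeast (mgt1) treated with compound; inhibition of growth expressed against vehicle-treated controls.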

[5] = NCI Yeast Anticancer Drug Screen. Data for the rad50 strain (AID 155);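 note: 0% = growth of vehicle-only cultures of the same strain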; conditions: S. cerevisiae rad50 strain growth inhibition, active compounds read high
Summary of the method: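 Compounds were tested on a yeast strain with an engineered DNA damage repair alteration; the reported value is growth inhibition normalised to vehicle treatment.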

[6] = NCI Yeast Anticancer Drug Screen. Data for the mec2-1 strain (AID 157); conditions: S. cerevisiae mec2-1 strain, active compounds read high
Summary of the method: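 Readout is yeast growth inhibition, normalised to vehicle-treated controls, in the mec2-1 strain exposed to compound.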

[7] = NCI Yeast Anticancer Drug Screen. Data for the rad14 strain (AID 159);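 note: 0% = growth of vehicle-treated control cultures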; conditions: S. cerevisiae rad14 strain growth inhibition, active compounds read high
Summary of the method: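 Compound-treated yeast with a defined DNA-repair lesion; growth inhibition normalised to vehicle-treated cultures.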

[8] = NCI Yeast Anticancer Drug Screen. Data for the sgs1 mgt1 strain (AID 161);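 note: 0% = growth of cultures given vehicle only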; conditions: S. cerevisiae sgs1 mgt1 strain, active compounds read high
Summary of the method: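 Growth of a repair-deficient yeast mutant was monitored after compound treatment and expressed as inhibition relative to vehicle-treated cultures.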

[9] = NCI Yeast Anticancer Drug Screen. Data for the CLN2oe strain (AID 163);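 note: 0% = growth of vehicle-only control cultures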; conditions: S. cerevisiae CLN2oe strain, active compounds read high
Summary of the method: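 Values reflect how much compound exposure reduced yeast growth, referenced to vehicle-exposed cells. Assay organism is a strain with a defined genetic change affecting cell-cycle control.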

[10] = NCI Yeast Anticancer Drug Screen. Data for the cln2 rad14 strain (AID 165);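 note: 0% = growth equal to vehicle treated cultures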; conditions: S. cerevisiae cln2 rad14 strain, active compounds read high
Summary of the method: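 Relative to vehicle controls, growth inhibition of compound-treated cln2 rad14 yeast was recorded.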

[11] = NCI Yeast Anticancer Drug Screen. Data for the bub3 strain (AID 167); conditions: S. cerevisiae bub3 mutant strain, active compounds read high
Summary of the method: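 Growth of a checkpoint-deficient yeast mutant is measured after compound exposure. Values represent inhibition relative to vehicle.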

[12] = NCI Yeast Anticancer Drug Screen. Data for the wt2 strain (AID 169);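 note: 0% = growth of vehicle-treated yeast cultures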; conditions: S. cerevisiae wt2 strain growth inhibition, active compounds read high
Summary of the method: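 Values express reduction in yeast growth under compound treatment, referenced to vehicle-treated cells.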

[13] = NCI Yeast Anticancer Drug Screen. Data for the mlh1 strain (AID 171);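 note: 0% = growth of vehicle-treated control cultures of the same strain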; conditions: S. cerevisiae mlh1 strain growth inhibition, active compounds read high
Summary of the method: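 Steps: expose the defined-mutant yeast strain to compound; expose a parallel culture to vehicle; measure growth; express compound effect as inhibition relative to the vehicle culture.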

[14] = NCI Yeast Anticancer Drug Screen. Data for the sgs1 strain (AID 173);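 note: 0% = growth of vehicle-only control cultures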; conditions: S. cerevisiae sgs1 mutant, active compounds read high
Summary of the method: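 Treat defined-mutant yeast with compound; measure growth; calculate inhibition relative to vehicle-treated cells.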

[15] = NCI Yeast Anticancer Drug Screen. Data for the mlh1 rad18 strain (AID 175); conditions: S. cerevisiae mlh1 rad18 strain growth inhibition, active compounds read high
Summary of the method: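 Test agents were incubated with a yeast strain of defined genotype (DNA damage repair defect). Inhibition of growth was derived by comparison with vehicle-exposed cultures.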

[16] = NCI Yeast Anticancer Drug Screen. Data for the rad18 strain (AID 177); conditions: S. cerevisiae rad18 mutant growth inhibition, active compounds read high
Summary of the method: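 A genetically defined yeast mutant impaired in DNA damage repair was treated with test compounds, then its growth was measured against cultures receiving vehicle alone.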

[17] = at 5.0 µM (retest, dose inferred, filed as 0.5)
[18] = at 50.0 µM (retest, dose inferred, filed as 5.0)

Measured: growth inhibition

O=[N+]([O-])/C=C/c1cc2ccc3ccccc3c2[nH]1
active: [1]; at 11.0 µM 83% | [1]; at 33.0 µM 88% | [1]; at 100.0 µM 88% | [2]; at 33.0 µM 79% | [2]; at 100.0 µM 93% | [3]; at 1.2 µM 91% | [3]; at 3.7 µM 94% | [3]; at 11.0 µM 94% | [3]; at 33.0 µM 93% | [3]; at 100.0 µM 87% | [4]; at 11.0 µM 81% | [4]; at 33.0 µM 95% | [4]; at 100.0 µM 93% | [5]; at 3.7 µM 70% | [5]; at 11.0 µM 78% | [5]; at 33.0 µM 83% | [5]; [18] 96% | [5]; at 50.0 µM 95.8% | [5]; at 100.0 µM 82% | [6]; at 33.0 µM 88% | [6]; [18] 98% | [6]; at 50.0 µM 98.8% | [6]; at 100.0 µM 93% | [7]; at 33.0 µM 88% | [7]; at 100.0 µM 91% | [8]; [17] 88% | [8]; [18] 97% | [8]; at 50.0 µM 98.7% | [9]; at 100.0 µM 87% | [10]; [18] 83% | [10]; at 50.0 µM 97.2% | [11]; at 33.0 µM 86% | [11]; [18] 96% | [11]; at 50.0 µM 98.8% | [11]; at 100.0 µM 91% | [12]; at 11.0 µM 87% | [12]; at 33.0 µM 95% | [12]; at 100.0 µM 93% | [13]; at 11.0 µM 83% | [13]; at 33.0 µM 93% | [13]; at 100.0 µM 93% | [14]; at 3.7 µM 72% | [14]; at 11.0 µM 89% | [14]; at 33.0 µM 94% | [14]; at 100.0 µM 92% | [15]; [17] 84% | [15]; [18] 94% | [15]; at 50.0 µM 98% | [16]; at 3.7 µM 86% | [16]; at 11.0 µM 90% | [16]; at 33.0 µM 92% | [16]; at 100.0 µM 87%
inactive: [1]; at 1.2 µM 27% | [1]; at 3.7 µM 66% | [2]; at 1.2 µM 9% | [2]; at 3.7 µM 19% | [2]; at 11.0 µM 41% | [4]; at 1.2 µM 15% | [4]; at 3.7 µM 55% | [5]; at 1.2 µM 39% | [5]; [17] 63% | [6]; at 1.2 µM 20% | [6]; at 3.7 µM 33% | [6]; [17] 55% | [6]; at 11.0 µM 63% | [7]; at 1.2 µM 11% | [7]; at 3.7 µM 27% | [7]; at 11.0 µM 62% | [9]; at 1.2 µM 0% | [9]; at 3.7 µM 12% | [9]; at 11.0 µM 31% | [9]; at 33.0 µM 63% | [10]; [17] -6% | [11]; at 1.2 µM 12% | [11]; at 3.7 µM 28% | [11]; [17] 50% | [11]; at 11.0 µM 58% | [12]; at 1.2 µM 26% | [12]; at 3.7 µM 57% | [13]; at 1.2 µM 25% | [13]; at 3.7 µM 50% | [14]; at 1.2 µM 39% | [16]; at 1.2 µM 61%
